Measured values as given in PubChem BioAssay AID540317 (National Center for Advancing Translational Sciences (NCATS), 2011).
About 2,200 (0.56%) of roughly 390,000 compounds were called active. Not shown: some 3% with an inconclusive outcome. The full list was thinned out, with actives kept by preference. Unmarked numbers belong to inactive results. Calls come from the whole dose curve; as a rule, active = well fitted inhibition curve with a large enough effect; inconclusive = small, poorly fitted or top-dose-only effect; inactive = no such curve, though single readings can be large or run the other way.

Each molecule was assayed against Chromobox protein homolog 1 (Homo sapiens) (UniProt P83916) (assay: HTS for Inhibitors of HP1-beta Chromodomain Interactions with Methylated Histone Tails). Conditions: AlphaScreen HP1-beta / biotin-H3K9me3 peptide binding; series mostly up to 114 µM; activity change, negative = inhibition: at the top concentration.
Outline: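 Compound inhibition of the preformed complex between 50 nM HP1-beta and 50 nM biotinylated H3K9me3 peptide was read by AlphaScreen. Buffer was PBS pH 7.4 with 0.01% Tween-20. Incubations ran 30 min at room temperature, with 10 ug/mL donor/acceptor beads.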
Note: nearly all actives have a fitted effect of over 70% in size.
Potency is the fitted concentration of half-maximal effect.

Chromobox protein homolog 1 (Homo sapiens), sequence (P83916 whole entry, looked up): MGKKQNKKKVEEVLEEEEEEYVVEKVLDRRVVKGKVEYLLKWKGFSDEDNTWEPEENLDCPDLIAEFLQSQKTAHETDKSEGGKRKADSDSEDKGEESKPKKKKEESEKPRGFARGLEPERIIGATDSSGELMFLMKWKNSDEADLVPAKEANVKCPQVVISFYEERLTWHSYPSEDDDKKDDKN

Row | Compound | activity change, negative = inhibition | Potency
1 | c1ccc(Cn2nnc3c(N4CCCCC4)ncnc32)cc1 | 66.1% | –
2 | Cc1ccc(C(=O)Nc2ccccc2F)cc1S(=O)(=O)N1CCOCC1 | 39.4% | –
3 | N#C/C(=C\C1=C(N2CCOCC2)C(=C\c2ccccc2)/CC1)C(=O)Nc1ccccc1F | – | 7.08 µM (active)
4 | Cc1nnc(C)n1-c1ccc(C(=O)Nc2cccc(Br)c2)cc1 | 29% [at 57 µM] | –
5 | Cc1ccc(SCC(CC(C)C)N2CCN(CCc3ccccc3)CCC2=O)cc1 (centres undefined) | 3.23% | –
6 | CN=c1scc(-c2cc(OC)ccc2OC)n1/N=C/c1c(C)[nH]c2ccccc12 | – | 31.6 µM (active)
7 | COc1ccc(NC(=O)CSc2nccn2Cc2ccc3c(c2)OCO3)cc1 | 6.57% [at 57 µM] | –
8 | OCCN1CCOCCOCCN(CCO)CCN(CCO)CC1 | – | inactive
9 | COc1cccc(CNC(=O)C2CCC(CNS(=O)(=O)c3cccs3)CC2)c1 (centres undefined) | 29% | –
10 | Cc1ccccc1Nc1c(-c2ccccc2)nc2ncccn12 | 33.7% | –
11 | CCOC(=O)C1C(=O)C=C(c2ccc(OC)cc2)CC1c1ccco1 (centres undefined) | -12.5% | –
12 | COc1cccc(-c2nc(CS(=O)(=O)CC(=O)N3CCN(c4cc(C)ccc4C)CC3)c(C)o2)c1 | 15.8% | –
13 | CCCOC(=O)c1c(NC(=O)c2cc3nc(-c4ccc(OC)cc4)cc(C(F)(F)F)n3n2)sc2c1CCCC2 | 5.34% | –
14 | CCOc1cccc2c1N[C@@H](c1ccc(C(=O)O)cc1)[C@H]1CC=C[C@@H]21 | – | 35.5 µM (active)
15 | CC1CCN(S(=O)(=O)c2ccc3c(c2)N(CC(=O)NCCc2ccccc2)C(=O)CO3)CC1 | 10.4% | –
16 | Brc1nc2ncnc(NCc3ccco3)c2[nH]1 | 7.51% [at 57 µM] | –
17 | CCOc1ccc(CNC(=O)CCc2c(C)nn(-c3ccc(N4CCCCC4)nn3)c2C)cc1 | 44.2% | –
18 | Cc1c(NC(=O)c2cc(=O)c3ccccc3o2)c(=O)n(-c2ccccc2)n1C | 25.2% | –
19 | COC(=O)C1=C(C)N(c2ccc(Br)cc2)C(=O)/C1=C\c1ccco1 | – | 44.7 µM (active)
20 | Cc1cc(C)cc(NS(=O)(=O)c2ccc3[nH]cc(C(=O)N4CCCCC4)c(=O)c3c2)c1 | 7.14% | –
21 | C=CC(=O)Nc1ccc(Nc2ccnc(Nc3ccc(N4CCN(C)CC4)cc3)n2)cc1 | – | 44.7 µM (active)
22 | COc1ccc(Cn2c(=O)sc3ccccc32)cc1OC | 19.8% | –
23 | CCOc1ccc(N2CC(C)Cn3c2nc2c3c(=O)n(Cc3c(F)cccc3Cl)c(=O)n2C)cc1 (centres undefined) | 46.2% | –
24 | CCc1cccc(C)c1Nc1c(-c2ccc(N(C)C)cc2)nc2ncccn12 | – | 17.8 µM (active)
25 | CC(C)OP(=O)(OC(C)C)C(Nc1ccccc1)c1cccc([N+](=O)[O-])c1 (centres undefined) | 15% | –

Row | Compound | activity change, negative = inhibition | Potency
26 | OCC(CO)(CO)NCc1ccc(-c2ccccc2)cc1 | 16.6% | –
27 | CCOC(=O)c1c(NC(=O)c2cc(-c3ccc(Cl)cc3)on2)sc2c1CCCC2 | -6.48% | –
28 | Cc1ccc(-c2nnc3ccc(SCC(N)=O)nn23)cc1 | 32% | –
29 | CCCN(C(=O)Cn1ncc2c([nH]c3ccc(C)cc32)c1=O)c1ccccc1C | 5.82% | –
30 | CCN(CC)S(=O)(=O)c1ccc2c(c1)N(CC(=O)NCC(C)c1ccccc1)C(=O)CO2 (centres undefined) | 30.7% | –
31 | Cc1cc(=O)n(C)c(=O)n1CCCNc1ccccc1 | – | 56.2 µM (active)
32 | COc1ccc(S(=O)(=O)NNC(=O)Nc2ccc(C)cc2)c(OC)c1 | 28.3% | –
33 | COc1ccc(C(=O)Nc2ccc(-n3nncc3-c3ccccc3)cc2)cc1OC | -12.4% | –
34 | Nc1ccccc1SC(C[N+](=O)[O-])c1ccccc1 (centres undefined) | – | 15.8 µM (active)
35 | COc1cc(NC(=O)c2nn(-c3ccc(C)cc3)c(=O)c3c2c2ccccc2n3C)cc(OC)c1OC | 3.41% | –
36 | CN1c2ccc(Cl)cc2-c2nc(SCC(=O)Nc3cc(F)ccc3F)ncc2S1(=O)=O | 12% | –
37 | COc1cccc(Nc2nc3ccccc3c3nncn23)c1 | 48.6% | –
38 | COc1cc(/C=C2/SC(=S)N(Cc3ccccc3)C2=O)cc(OC)c1O | – | 20 µM (active)
39 | COc1ccc(Cn2c(=O)[nH]c3cc(C(=O)N4CCN(C(=O)c5ccco5)CC4)ccc3c2=O)cc1 | 24.4% | –
40 | CCOC(=O)c1cc(-c2ccc(OC)c(S(=O)(=O)Nc3ccc(OC)cc3OC)c2)on1 | 32.8% | –
41 | CC(C)C(=O)Nc1nc2c(s1)CC(C(C)(C)C)CC2 (centres undefined) | 13.7% | –
42 | Cc1c(NC(=O)CCC2CCCCC2)cc(C(=O)N2CCOCC2)cc1[N+](=O)[O-] | 59.7% | –
43 | COc1cc(Cl)cc(C2NC(=O)NC(C)=C2C(=O)NCc2ccccc2)c1O (centres undefined) | 10.7% | –
44 | OCCNc1ncnc2oc(-c3ccco3)c(-c3ccco3)c12 | -0.766% | –
45 | CCOC(=O)C1CCCN(C(=O)c2ccc(-n3ccc4ccccc43)s2)C1 (centres undefined) | 99.9% | –
46 | C=CCn1c(CCc2ccc(OC(C)C)cc2)n[nH]c1=S | 9.44% | –
47 | Cc1nc(SCC(=O)N2CCN(c3ccccc3)CC2)[nH]c(=O)c1C | 22% | –
48 | CCCNC(=O)C1CCC(Cn2c(=O)c3sccc3n(Cc3ccccc3F)c2=O)CC1 (centres undefined) | 63.9% | –
49 | CCc1nnc(SCC(=O)Nc2cc(OC)ccc2OC)nc1CC | 27.4% | –
